PrP 5UTR inh – suppresses PrP 5' UTR mRNA reporter expression; 340,000 tested, 0.35% active; AID 488862; inhibition, % (test concentration not listed); cell-based PrP 5' UTR mRNA reporter, plate reader; in the data active = inhibition above about 52%; note: 0 = median of the neutral control wells
SSB-PriA inh – inhibitors of Klebsiella pneumoniae PriA binding to SSB C-terminal tail; inhibition, % at 33 µM; AlphaScreen SSBct-PriA binding, biotinylated peptide; 430,000 tested, 0.6% active; in the data active = inhibition mostly above about 37%, no sharp cut-off; inactive = mostly below about 20%;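 note: plate controls were negative control peptide for no effect and reference peptide for full effect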
3CLpro inhibitor – SARS-CoV 3CLpro protease inhibition; P0C6X7; recombinant SARS-CoV 3CLpro, quenched FRET peptide cleavage; inhibition, % at 6 µM; 290,000 tested, 0.14% active; in the data active = inhibition above about 12%
PfHsp40 yeast – rescue of PfHsp40-mediated yeast toxicity | S. cerevisiae expressing PfHsp40, growth rescue, ATP luminescence | growth rescue, % at 12.5 µM | 340,000 tested, 0.68% active | AID 504582; in the data active = growth rescue above about 28%, passing the limit was not always enough; inconclusive = no clear call, values can overlap the other calls;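 note: yeast W303a lacking pdr1 and pdr3 grown in galactose medium; growth measured after three days at 30 °C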
PrPC surface inh – cell surface PrPC inhibition, primary TR-FRET screen; TR-FRET read-out; inhibition, % at 13.8 µM; 370,000 tested, 0.43% active; AID 720596; in the data active = inhibition above about 24%; note: 0% = median of the test wells and 100% = reference compound wells
BH1578 lux ind – quorum light induction in luxS cqsA deficient V. cholerae; V. cholerae BH1578 lux reporter, luminescence, 6 h; activation, % at 18.7 µM; 350,000 tested, 0.16% active; in the data active = activation mostly above about 9.7%, no sharp cut-off; inconclusive = no clear call, values can overlap the other calls; inactive = mostly below about 3.7%
Active calls of the source: *; i = inactive; ? = inconclusive; nt = no result given; ! = not confirmed by another sample. Shown are actives, neighbours in structure and some others; about 1.6% of the full set was active somewhere.

SMILES	PrP 5UTR inh	SSB-PriA inh	3CLpro inhibitor	PfHsp40 yeast	PrPC surface inh	BH1578 lux ind
O=C(CSc1cccc[n+]1[O-])c1cc(Cl)ccc1Cl	-45.1	-2.7	0.5	80.2*	-0.1	-0.3
COc1ccc(NC(=O)c2cc(-c3ccccc3)oc2C)cc1	-37.2	-9.3	-7.8	3.1	1.0	-0.2
O=[N+]([O-])c1ccc(NC(=S)NCc2ccc(F)cc2)cc1	-28.4	14.7	4.0	109.3*	6.4	i
COc1cc(Cl)c(C)cc1NC(=O)CCc1sc(C)nc1-c1cccs1	nt	2.0	nt	nt	nt	nt
FC(F)(F)c1cccc(CN2CC(c3nc(-c4ccsc4)no3)C2)c1	nt	-12.0	nt	nt	nt	nt
CN(C)c1ccc(N=Nc2ccccc2Br)cc1	0.6	57.0*	-1.4	-1.2	0.6	i
CC(=O)OCc1cc(-c2nn(C)c(=O)c3ccccc23)ccc1C	0.1	-8.1	-3.5	0.3	1.9	i
O=C(NC[C@@H](c1cccs1)N1CCc2ccccc2C1)c1cccc(Br)c1	nt	-13.0	nt	nt	nt	nt
CCOC(=O)C1(Cc2cccc(Cl)c2)CCCN(C(=O)c2occc2C)C1 (configuration not stated)	-8.9	-9.2	-0.5	121.6*	11.4	-0.2
COc1ccccc1/C=C1\SC(=S)N(CCC(=O)NNC(=O)c2ccccc2O)C1=O	-19.1	7.2	3.2	104.9*	nt	i
C/C=C/c1ccc(OCCOc2cc(C=O)ccc2OC)c(OC)c1	-45.5	-3.4	2.8	39.3*	0.6	0.7
COC(=O)C1=CC(C(=O)c2cccs2)=NN(c2ccc(OC)cc2)C1C(=O)OC (configuration not stated)	-11.4	38.9*	-5.0	1.8	3.2	-0.3
Cc1nnc(N/N=C/c2cccc(OCc3ccc(Cl)c(Cl)c3)c2)n1N	-10.7	nt	-1.2	38.1*	5.0	-0.2
CCCCCOc1ccc(OC(=O)c2ccncc2)cc1	-28.8	4.2	3.4	73.5*	-8.9	i
CCOC(=O)N1CCN(C(=O)CSc2ccc(-c3sc(-c4cccs4)nc3C)nn2)CC1	nt	-5.0	nt	nt	nt	nt
CCOC(=O)c1ccc(-c2ccc(C3Nc4ccccc4C(=O)N3O)o2)cc1 (configuration not stated)	-53.7	11.1	0.2	364.4*	4.7	8.5
Cc1noc(Cc2ccccc2NC(=O)c2c(-c3ccccc3Cl)noc2C)n1	nt	5.0	nt	nt	nt	nt
O=c1nc(NN=Cc2ccccn2)cn[nH]1	nt	81.5*	nt	nt	nt	nt
CC(=O)NCCc1nc2ccccc2n1Cc1ccccc1	-10.6	97.0*	3.9	-2.4	-2.4	-0.2
O=C(Nc1ccc(Cl)cc1C(=O)Nc1ccc(Br)cn1)c1ccco1	-39.9	-1.6	-0.7	269.7*	7.0	i
CC(C)S(=O)(=O)c1ccc(CC(=O)NCCn2nc(-c3cccnc3)n(C3CC3)c2=O)cc1	nt	3.0	nt	nt	nt	nt
O=[N+]([O-])c1ccc(C=NNc2ccc3ccccc3c2)o1	nt	55.3*	nt	nt	nt	nt
CN(C)S(=O)(=O)c1ccc(C(=O)N=c2sc3cc4c(cc3n2C)OCCO4)cc1	nt	-3.0	nt	nt	nt	nt
COc1ccc([C@H]2CC(=O)C=C(/C=C/Cc3ccccc3)C2)cc1	-4.5	-2.2	nt	2.6	9.0	i
CCOC(=O)c1c(C)n(Cc2ccccc2)c2ccc(OCC(O)Cn3nc(C)nc3C)cc12 (configuration not stated)	-8.9	104.2*	-2.1	0.1	-0.2	-0.3
SMILES	PrP 5UTR inh	SSB-PriA inh	3CLpro inhibitor	PfHsp40 yeast	PrPC surface inh	BH1578 lux ind
FC(F)(F)c1cnc(N2CCN(C(=S)NCc3ccccc3)CC2)c(Cl)c1	-23.6	-13.7	3.5	77.1*	1.5	-0.4
O=C(NNC(=O)c1cc(Cl)ccc1O)c1ccc(NS(=O)(=O)c2cccs2)cc1	-15.6	-6.0	nt	351.2*	-4.5	-6.2
COC(=O)c1ccc(NC(=O)CSc2ccc(-c3ccccn3)nn2)cc1	-22.2	37.0*!	3.0	0.2	-1.2	-0.1
c1ccc(CSC2=NNC(c3ccccn3)S2)cc1 (configuration not stated)	-28.0	4.0	-0.6	92.5*	10.3	-1.2
O=C(O)c1ccnc(Br)c1	nt	-6.0	nt	nt	nt	nt
COc1cc(C2c3cc4c(cc3C(O)C3COCC23)OCO4)cc(OC)c1OC (configuration not stated)	1.2	-7.7	nt	-0.4	-3.2	0.0
O=C(NCC1CCCCC1)c1ccc(F)c(S(=O)(=O)N2CCOCC2)c1	-27.4	2.6	nt	7.5	10.5	-1.1
C=CCN1CC[C@]23c4c5ccc(O)c4OC2[C@H](O)CC[C@@]3(O)[C@H]1C5 (some centres not stated)	1.1	-17.8	nt	-0.6	-7.3	-0.5
Cc1cc(C)cc(C(=O)Nc2nnc(N=Cc3ccc(Br)s3)s2)c1	nt	71.0*	nt	nt	nt	nt
CC(=NNC(=O)c1cccc2ccccc12)c1ccccn1	nt	66.1*	nt	nt	nt	nt
CCCc1oc2ccc(NS(=O)(=O)c3ccc(Br)cc3)cc2c1C(=O)OCC	nt	2.0	nt	nt	nt	nt
CCCCC/C=C/C1=CC(=O)C[C@H](c2ccc(OC)cc2)C1	-2.0	-8.7	nt	44.0*	-0.8	i
CC(C)[C@H](CN1CCC[C@H]1CN1C(N)=NC[C@@H]1Cc1ccccc1)N1C[C@@H](Cc2ccccc2)N(CCc2ccc(Cl)c(Cl)c2)C1=N	3.4	23.7	nt	35.4*	nt	i
O=C(NCc1cccnc1)c1ccccc1F	nt	6.0	nt	nt	nt	nt
Cc1oc2c(c1C(=O)c1ccccc1)C(=O)C(=O)c1ccccc1-2	-60.5	26.0	-0.9	97.3*	-4.8	i
C#CCOCCOCCOCCNc1nc(N2CCN(C(=O)CCCCCCCCCCNC(=O)[C@H](CCCCN)n3cc(C)nn3)CC2)nc(N2CCN(C(=O)CCCCCCCCCCNC(=O)[C@H](CCCN=C(N)N)n3cc(C[C@@H](C)CC)nn3)CC2)n1	nt	8.4	nt	nt	nt	nt
C[C@H](NS(=O)(=O)c1c(Cl)cccc1Cl)C(=O)NNC(=O)COc1ccccc1F	1.3	-1.2	nt	50.1*	3.2	i
NS(=O)(=O)c1ccc(NN=C/C=C/c2ccccc2[N+](=O)[O-])cc1	nt	47.8*	nt	nt	nt	nt
COc1cccc(C(=O)NCCS(=O)(=O)N(C)C2CCCCC2)c1	4.8	-2.6	nt	0.4	1.8	3.7
Cc1ccccc1Cn1cc(SCC(=O)Nc2ccc([N+](=O)[O-])cc2)c2ccccc21	nt	-3.0	nt	nt	nt	nt
CCCc1ccc(C(=O)NCC[C@H](O)C2CC2)cc1	nt	-17.0	nt	nt	nt	nt
Cc1ccc(NC(=O)CN2CCC(C(=O)N3CCN(c4ccccc4)CC3)CC2)cc1	nt	-16.0	nt	nt	nt	nt
CC(O)C1C=C/C=C\C(=O)OC2CC3OC4C5OC5(C)CCC4(COC(=O)C4OC4(C)C(O)CO1)C2(C)C31CO1 (configuration not stated)	nt	-21.0	nt	nt	nt	nt
Cc1cc(SCC(=O)NCCN2C(=O)CSC2=O)nc2c(C)cccc12	-16.2	9.7	5.0	36.9*	9.9	-0.3
NNC(=O)c1ccc2nc(-c3ccc(Br)cc3)cn2c1	-49.0	-2.0	-2.8	71.1*	4.0	-1.3
Cc1ccc(NS(=O)(=O)c2cccc(C(=O)N3CCCC(C)C3)c2)cc1 (configuration not stated)	-59.4	1.9	nt	0.6	2.0	i
Cc1cc(NC(=O)CSc2nnc(NC(=O)CCc3ccccc3)s2)no1	nt	-5.0	nt	nt	nt	nt
Cc1ccc(N=Nc2c(C)nn(-c3ccccc3)c2N)cc1[N+](=O)[O-]	nt	68.0*	nt	nt	nt	nt
O=C(Nc1nnc(-c2ccco2)o1)C1CC(=O)N(c2ccccc2)C1 (configuration not stated)	nt	65.0*	nt	nt	nt	nt
